CYP2C19 inh: human CYP2C19 inhibition | CYP2C19 Supersomes, luciferin-H EGE luminescence, 30 min | inhibition, % at 5 µM | actives 21% (n = 96,000);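 active = CYP2C19 inhibition above a set limit at 5 µM in the primary screen, cut at about 50% in these data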
PLK1 kinase inh: PLK1 (human) kinase inhibition; AID 619; P53350; recombinant PLK1 kinase, TR-FRET peptide phosphorylation; inhibition, % at 10 µM; actives 0.53% (n = 97,000);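 active = inhibition of 50% or more in the single-concentration screen; inactive = inhibition below 50%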
CYP2C9 inhib: inhibitors of human CYP2C9. inhibition, % at 5 µM. CYP2C9 Supersomes, luciferin-H conversion, luminescence. actives 20% (n = 96,000). AID 777. P11712;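 active = blocking of liver enzyme CYP2C9 beyond about 50% at 5 µM, limit read from the data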
Target sequence (P11712 whole entry, looked up): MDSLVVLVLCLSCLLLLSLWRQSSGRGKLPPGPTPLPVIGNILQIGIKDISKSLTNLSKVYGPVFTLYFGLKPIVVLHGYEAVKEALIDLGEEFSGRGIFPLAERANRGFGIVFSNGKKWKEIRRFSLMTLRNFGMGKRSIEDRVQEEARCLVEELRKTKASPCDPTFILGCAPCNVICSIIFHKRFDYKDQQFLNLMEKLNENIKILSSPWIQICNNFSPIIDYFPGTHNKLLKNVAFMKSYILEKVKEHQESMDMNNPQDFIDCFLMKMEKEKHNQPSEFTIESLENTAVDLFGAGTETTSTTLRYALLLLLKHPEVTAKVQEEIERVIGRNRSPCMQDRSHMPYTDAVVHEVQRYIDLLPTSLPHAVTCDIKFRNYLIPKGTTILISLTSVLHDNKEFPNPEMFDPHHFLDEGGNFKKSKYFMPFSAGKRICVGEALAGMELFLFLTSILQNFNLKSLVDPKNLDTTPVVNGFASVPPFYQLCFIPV
CYP2C9 activ: activators of human CYP2C9; recombinant CYP2C9, luciferin-H conversion, luminescence; stronger effect = higher value; factor 1 = untreated enzyme, 0 = blocked; actives 1.4% (n = 96,000); activation factor at 5 µM; P11712;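 active = activation factor of 2 or more for CYP2C9 at a 5 µM dose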
PLK1 PBD inh: inhibitors of human Plk1 polo box domain binding; P53350; Plk1 PBD phosphopeptide binding, fluorescence polarization; inhibition, %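 (tested at about 20 µM)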; actives 0.13% (n = 97,000); in the data active = inhibition above about 34%, passing the limit was not always enough
CYP2C19 act: activators of human cytochrome P450 2C19; recombinant CYP2C19, luciferin-H EGE luminescence; stronger effect = higher value; 0 = fully inhibited enzyme, 1 = untreated enzyme; activation factor at 5 µM; 96,000 tested, under 10 active; AID 1025;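 active = activation factor of at least 2 at 5 µM in the primary screen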
Hits are given with their value; – = inactive; · = no result shown. A selection: hits, their analogues and other compounds. The true share with any hit is near 28%.

SMILES | CYP2C19 inh | PLK1 kinase inh | CYP2C9 inhib | CYP2C9 activ | PLK1 PBD inh | CYP2C19 act
COc1ccc(S(=O)(=O)Nc2c3ccccc3nc(=O)n2-c2ccccc2)cc1 | – | – | – | – | – | –
N/C(=N\c1nc2c(c(=O)[nH]1)CCC2)Nc1ccccc1C(F)(F)F | · | – | · | · | – | ·
Cc1ccc(S(=O)(=O)NCC(=O)OCC(=O)Nc2ncc(Cl)cc2Cl)cc1 | – | – | – | – | – | –
O=C(CSc1nc(-c2ccccc2)cc(=O)[nH]1)N1CCOCC1 | – | – | – | – | – | –
COc1ccc(CN2CC(C(=O)NCCc3ccc(C)cc3)CC2=O)cc1 (stereo not drawn) | – | – | – | – | – | –
O=C(Nc1ccc(NC(=O)c2sc3ccccc3c2Cl)cc1Cl)c1ccco1 | – | – | – | – | – | –
CNC(=O)c1nc(C)n(-c2cc(Cl)ccc2Cl)n1 | – | – | – | – | – | –
O=C(CSc1ncnc2c1cnn2-c1ccccc1)Nc1ccc2c(c1)OCO2 | – | – | 63 | – | – | –
O=C(NCc1cccnc1)c1sc2cc(Cl)ccc2c1Cl | 78.9 | – | – | – | – | –
O=C(c1ccc(Br)o1)N1CCN(c2ccc(F)cc2)CC1 | 95 | – | – | – | – | –
O=C(CSc1nnc(C2COc3ccccc3O2)o1)N1CCCCC1 (stereo not drawn) | – | – | – | – | – | –
COc1ccc(Oc2ccccc2/C=N/O)cc1 | 70 | – | – | – | – | –
Cc1cccc(C)c1OCC(O)Cn1c2ccccc2c2ccccc21 (stereo not drawn) | – | – | 75 | – | – | –
Cc1c(N=Cc2ccncc2)c(=O)n(-c2ccccc2)n1C | 65.5 | – | – | – | – | –
COc1ccc(OCc2nnc(SC3CCOC3=O)n2-c2ccccc2)cc1 (stereo not drawn) | 84 | – | – | – | – | –
COc1ccc2c(c1)S/C(=C\C(=O)c1ccncc1)N2C | 73 | – | 62 | – | – | –
COCCN(C(=O)COc1ccccc1)c1nnc(-c2cccnc2)s1 | – | – | – | – | – | –
Cc1ccc(S(=O)(=O)N/N=C/c2ccc(OCC(=O)Nc3ccccc3Cl)cc2)cc1 | – | – | 84 | – | – | –
CCN(CC)S(=O)(=O)c1ccc2nc(NC(=O)c3cccs3)sc2c1 | – | – | 62.0 | – | – | –
COc1ccc2nc(SCC(=O)N(C)C3CCCCC3)c(C#N)cc2c1 | – | – | – | – | – | –
Cc1nnc(C)c2c(C)n(-c3ccc(Br)cc3)c(C)c12 | – | – | – | – | – | –
CCOC(=O)Cn1c(=O)oc2cc(S(=O)(=O)NCCc3ccc(OCC)c(OCC)c3)ccc21 | – | – | 56 | – | – | –
COCCCNc1ncnc2ccc(C)cc12 | · | – | · | · | – | ·
CSc1ccc(NC(=O)CC(C)=O)cc1 | – | – | – | – | – | –
C=CCN1C(=O)C(O)(CC(=O)c2ccc(OC)cc2OC)c2cc(Br)ccc21 (stereo not drawn) | 63.0 | – | 81.5 | – | – | –
SMILES | CYP2C19 inh | PLK1 kinase inh | CYP2C9 inhib | CYP2C9 activ | PLK1 PBD inh | CYP2C19 act
O=C(NCCCN1CCCC1=O)c1ccc(Cl)c(NS(=O)(=O)c2ccc(F)cc2)c1 | – | – | – | – | – | –
CSc1nc(-c2ccco2)nn1S(=O)(=O)c1ccc(C)cc1 | 68 | · | 70 | – | · | –
O=C(CSc1ccc(Cl)cc1)Nc1cccc(-c2nc3ncccc3o2)c1 | – | – | 51 | – | – | –
Cc1cc(C)c2cc(C#N)c(N3CCCN(S(=O)(=O)c4ccccc4)CC3)nc2c1 | · | – | · | · | – | ·
COc1c2c(nc3occc13)C(CC=C(C)C)(OC)C(OC(C)=O)CC2 (stereo not drawn) | · | – | · | · | – | ·
O=C(CCc1ccc(S(=O)(=O)NCCc2ccccc2)cc1)Nc1ccc2c(c1)OCO2 | 90 | – | 84 | – | – | –
Cc1cc(S(=O)(=O)N2CCN=C2c2ccccc2)ccc1F | 95 | – | 65 | – | – | –
CCc1cc([N+](=O)[O-])cc(CC)c1N | 55 | – | – | – | – | –
COC(=O)c1ccc(NC(=S)NCCc2ccccc2)cc1 | · | – | · | · | – | ·
COc1ccc(-c2cc(C3CCN(c4cc(Cl)nc(N)n4)CC3)[nH]n2)cc1 | 59 | – | – | – | – | –
CC(C)C(=O)Nc1ccc(-c2csc(-c3ccccc3)n2)cc1 | – | – | – | – | – | –
COc1ccc2[nH]c3c(c2c1)CCn1c-3nc2ccccc2c1=O | 75 | · | – | – | · | –
Cc1ccccc1CNC(=O)Nc1cccs1 | 72.0 | – | – | – | – | –
Cc1ccc(NC(=S)NNC(=O)Cn2nc([N+](=O)[O-])cc2C)cc1 | – | – | – | – | – | –
O=C(NNC(=S)NCc1ccco1)c1ccc(Cl)s1 | – | – | 55.4 | – | – | –
COc1ccc(NC(=O)Cn2cccc2)cc1Cl | – | – | – | – | – | –
Cn1c(=O)c2cc(S(=O)(=O)NCCC(=O)NCC3CCCO3)ccc2n(C)c1=O (stereo not drawn) | – | – | – | – | – | –
Cc1nc(Nc2nc(-c3ccccc3)cc(=O)[nH]2)nc2ccccc12 | · | – | · | · | – | ·
CCCC(=O)Nc1nc2ccc(OCC)cc2s1 | – | – | – | – | – | –
CCOc1ccc(C(=O)N2CCN(Cc3ccccc3)CC2)cc1 | – | – | – | – | – | –
COC(=O)c1sc(NC(=O)c2ccc(Cn3cc(Cl)cn3)o2)c(C#N)c1C | – | – | 75 | – | – | –
COc1ccc(C(=O)Nc2oc(-c3ccccc3)c(-c3ccccc3)c2C#N)cc1 | – | – | 77 | – | – | –
O=C(O)c1cccc(NC(=O)c2ccc3c(c2)C(=O)N(CC2CCCO2)C3=O)c1 (stereo not drawn) | 77.4 | – | 73.4 | – | – | –
Cn1ncc(C#N)c1NC(=O)C1CC(c2ccc(Cl)c(Cl)c2)=NO1 (stereo not drawn) | 85 | – | 51 | – | – | –
O=[N+]([O-])c1ccccc1S(=O)(=O)NCCC1=CCCCC1 | – | – | – | – | – | –
O=c1oc2ccccc2cc1-c1csc(Cc2nc(-c3ccc(Br)cc3)cs2)n1 | 61 | – | 70 | – | – | –
COC(=O)CSc1nc(-c2ccccc2)cc(-c2ccco2)c1C#N | – | – | 89 | – | – | –
CCOC(=O)N1CCN(C(=O)c2cc3c(s2)-c2ccccc2OC3)CC1 | – | – | 54 | – | – | –
Cc1ccc(S(=O)(=O)CC(=O)c2ccc(C)c([N+](=O)[O-])c2)cc1 | – | – | – | 2 | – | –

Compound activity as filed in PubChem.
